# Test results reported in PubChem BioAssay (NCI).
# This is part of a sample that, as a whole, favours compounds with a hit. Of some 83,000 tested, about 20% had one in any assay.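 Testing used 96-well plates and a 48-hour single-concentration exposure. Example: -40 means 40% of the starting cells died.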 Unmarked numbers belong to inactive results. Activity calls are given as the source filed them.
# Tested on: HCT-15 colon
# Assay: NCI-60 one-dose screen, 48 h (100 = growth as untreated, 0 = no growth, -100 = all killed)
# Conditions: 10 µM unless noted
# Protocol: Growth inhibition of the HCT-15 human tumor cell line is measured as a screen for anti-cancer activity. Cells are grown in 96 well plates and exposed to the test compound for 48 hours. Compounds are tested at a single concentration, which is 10^-5 M for most compounds. The reported endpoint is percent growth (GI% or GIPRCNT), where numbers from 0 - 100% represent growth inhibition, and numbers from -100% - 0 represent cell death. For example, a value of 40 represents 60% growth inhibition. A value of 0 means no net growth occurred over the course of the experiment. A value of -40 indicates 40% of cells at the beginning of the experiment died by the end of the experiment. A value of -100 means all cells are dead at the end of the experiment.
# NCI-60 Human Tumor Cell Lines Screen was performed using the standard one-dose NCI protocol, which is described in more detail at https://dtp.cancer.gov/discovery_development/nci-60/default.htm.
# Compounds with GIPRCNT values below 10 were considered active. Activity score was based on GIPRCNT using the following formula: […]
# Score is 0 for GIPRCNT values of 100 or above, 50 for GIPRCNT values of 0, and 100 for GIPRCNT values of -100.
row,SMILES,growth
1,Cc1cc(-c2ccc3nc(N)sc3c2)nc2ccc3[nH]ncc3c12,33.9%
2,CC(=O)Oc1ccc(CCN2C(=O)CSC2=S)cc1,62.3%
3,COc1cc2cc(Oc3ccc(NC(=O)c4cccc(C(F)(F)F)c4)cc3)c(C)nc2cc1OCCN(C)C,-8.74% (active)
4,CC[C@@](C)(NC(=O)C(C)(C)NC(=O)[C@@H](NC(=O)[C@@H]1CCCN1C(=O)C(C)(C)NC(=O)[C@H](CC(C)C)NC(=O)CNC(=O)C(C)(C)NC(=O)[C@@H](NC(=O)C(C)(C)NC(=O)[C@H](CCC(N)=O)NC(=O)[C@H](C)NC(=O)C(C)(C)NC(=O)[C@H](C)NC(=O)C(C)(C)NC(=O)[C@H](C)NC(=O)C(C)(C)NC(C)=O)C(C)C)C(C)C)C(=O)N[C@@H](CCC(N)=O)C(=O)N[C@@H](CCC(N)=O)C(=O)N[C@H](CO)CC1CCCCC1,101% [5 µM]
5,Cc1ccc(/C=C/CC(=O)Nc2ccc(C(=O)Nc3ccc(F)cc3N)cc2)cn1,79.5%
6,CN(C)C(=O)c1ccccc1-n1cnc2ccccc2c1=O,97.5%
7,CN1C(=O)N(C)C2Nn3c(s/c(=C\c4ccccn4)c3=O)=NC21 (stereo not given),99.9%
8,COc1ccc(C2C(C#N)=C(N)Oc3c2sc2ccc(C)cc32)cc1 (stereo not given),19.2%
9,CCCCCc1ccc(S(=O)(=O)N(C(C)=O)c2cccc(-c3csc(N(CCN4CCN(C)CC4)C(C)=O)n3)c2)cc1,-13.6% (active)
10,CC(=O)c1sc(Nc2cccc(Nc3nc(C)c(C)s3)c2)nc1C,44.9%
11,CC(C)C[C@H]1C(=O)O[C@H](C(C)C)C(=O)N(C)[C@@H](C(C)C)C(=O)O[C@H](C(C)C)C(=O)N(C)[C@@H](C(C)C)C(=O)O[C@H](C(C)C)C(=O)N1C,16.6%
12,CN1CCN(c2ccc(C(=O)/C=C/c3ccc(Cl)c(C(F)(F)F)c3)cc2)CC1,17%
13,Nc1nc(-c2cccc([N+](=O)[O-])c2)c(N=Nc2ccccc2Cl)s1,48.9%
14,Cc1ccc(C2CC(c3ccc(Nc4nc(NCCO)nc(Nc5ccc(Cl)cc5)n4)cc3)=Nc3c(N)nc(N)nc3N2)cc1 (stereo not given),-81.7% (active)
15,Cc1cn(-c2cc(NC(=O)c3cncc(C#Cc4cnc5ccc(OCCCS(C)(=O)=O)nn45)c3)cc(C(F)(F)F)c2)cn1,37.8%
16,C(=C(\C1=NCCN1)n1cnc2ccccc21)/c1ccc2ccccc2c1,61.1%
17,CC(=O)Nc1ccc(C)c(Nc2cc(-c3ccc(-n4cccn4)cc3)[nH]n2)c1,41.3%
18,O=c1[nH]c2cc(Cl)ccc2n1C1CCN(c2ccc3nnc(Cl)n3n2)CC1,96.5%
19,O=S(=O)(Nc1ccc(C2CC2)cc1)c1ccc(-c2cnc(C3CC3)o2)cc1,39.9%
20,COc1ccc(-c2nnc(SCc3ccc(O)c4ncccc34)n2-c2ccccc2)cc1,9.65% (active)

row,SMILES,growth
1,CCOC(=O)CC(=O)CSC1=NC2C(NN1)N(C)C(=O)N2C (stereo not given),63%
2,Oc1ccccc1-c1nnc(SCc2ccc(O)c3ncccc23)o1,16.3%
3,IP(CCCCCCCCCCSc1n(Cc2ccc3ccccc3c2)c(-c2ccccc2)c(-c2ccccc2)[n+]1Cc1ccc2ccccc2c1)(c1ccccc1)(c1ccccc1)c1ccccc1,-68.3% (active)
4,CN1CCN(c2ccc(C(=O)Nc3cccc(-c4cn(-c5ccc(S(N)(=O)=O)cc5)nn4)c3)cc2C(F)(F)F)CC1,41.1%
5,Nc1c(C(=O)c2ccccc2)sc2nc(-c3cnccn3)cc(-c3cccs3)c12,106%
6,CCOC(=O)c1nn(-c2ccc(C)cc2)c(=O)c2c(N)c(C#N)c(-c3ccc(OC)cc3)cc12,99.2%
7,CCN1C(=O)N(CC)C2SC(N/N=C/c3cccs3)=NC21 (stereo not given),14.8%
8,CCN1C(=O)N(CC)C2SC(N/N=C/c3ccccc3)=NC21 (stereo not given),16.9%
9,O=C(Cn1cc(CN2C(=O)c3ccc([N+](=O)[O-])cc3C2=O)nn1)Nc1ccc(F)cc1Cl,99.5%
10,Oc1ccc(CSc2nnc(-c3ccncc3)n2-c2ccccc2)c2cccnc12,15.1%
11,COc1ccc([C@H]2c3[nH]c4ccccc4c3C[C@@H]3C(=O)N(C4CCN(Cc5ccccc5)CC4)CC(=O)N23)c(OC)c1,48.3%
12,O=C1NC(=O)/C(=C/c2ccc(OCc3cc4ccccc4nc3Cl)cc2)S1,88.3%
13,Cn1c2ccccc2c2c3c(c4c5ccc(Br)cc5oc4c21)C(=O)N(O)C3=O,74.6%
14,CN1CCN(c2ccc3c(c2)nc(NNC(=O)c2ccncn2)c2cccn23)CC1,25.1%
15,C=C(C)[C@@H]1CC[C@]2(C(=O)NCCCN(CCC#N)CCC#N)CC[C@]3(C)[C@H](CC[C@@H]4[C@@]5(C)CCC(=O)C(C)(C)[C@@H]5CC[C@]43C)[C@@H]12,96.4%
16,NCCN1CCN(c2nc(-c3ccccc3)nc3nc(-c4ccccc4)oc23)CC1,-66.8% (active)
17,N#Cc1c(-c2ccccc2)cc(-c2c[nH]c3ccccc23)nc1-c1c[nH]c2ccccc12,99.3%
18,COc1cc(NC2=C(Cl)C(=O)c3nc(C)ccc3C2=O)cc(OC)c1,-66.2% (active)
19,COc1ccc(-c2oc3cc(O)cc(O)c3c(=O)c2OC)cc1O,33.2%
20,Clc1ccc(-c2csc(Nc3cccc(Nc4csc(-c5ccc(Cl)cc5)n4)c3)n2)cc1,56.5%
